Data: PubChem BioAssay (EPA / NIEHS)
Activity calls are given as the source filed them. The calls were made as follows: active = hit-call score of the fitted dose curve at least 0.9, where 1 is the maximum; inactive = score below 0.9.

Assays:
Settings in all cases: mRNA level, 48 h; actives raise or lower the signal
[1] = read-out: Potassium channel subfamily K member 1 (KCNK1), KCNK1 (gene 3775); test: LTEA_HepaRG_KCNK1: Life Technologies and Expression Analysis (LTEA) Assay for Potassium channel subfamily K member 1 (KCNK1) using HepaRG (AID 2283511)
In short: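 Gain or loss of KCNK1 mRNA is the read-out, quantified by qRT-PCR against three housekeeping genes after 48 h chemical treatment of human HepaRG liver cells. Concentrations ran from 100 uM downward in half-log steps, vehicle 0.5% DMSO.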

[2] = read-out: Keratin 19 (KRT19), KRT19 (gene 3880); test: LTEA_HepaRG_KRT19: Life Technologies and Expression Analysis (LTEA) Assay for Keratin 19 (KRT19) using HepaRG (AID 2283512)
In short: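 Differentiated HepaRG cells in serum-free induction medium, exposed 48 h in duplicate to 8 half-log concentrations up to 100 uM in 0.5% DMSO. KRT19 mRNA by qRT-PCR, normalized to ACTB, GAPDH, POLR2A; bidirectional fit vs DMSO.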

[3] = read-out: JUN Transcription Factor, JUN (gene 3725); test: LTEA_HepaRG_JUN: Life Technologies and Expression Analysis (LTEA) Assay for JUN Transcription Factor using HepaRG (AID 2283513)
In short: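 Differentiated HepaRG cells were exposed to chemicals for 48 h in serum-free induction medium, 8 concentrations from 100 uM in half-log steps, 0.5% DMSO vehicle, in duplicate. JUN mRNA was quantified by TaqMan qRT-PCR, normalized to ACTB, GAPDH, POLR2A.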

[4] = read-out: Lipase C (LIPC), LIPC (gene 3990); test: LTEA_HepaRG_LIPC: Life Technologies and Expression Analysis (LTEA) Assay for Lipase C (LIPC) using HepaRG (AID 2283514)
In short: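 Read-out is LIPC transcript level by TaqMan qRT-PCR, normalized to three housekeeping genes, after 48 h chemical treatment of human HepaRG liver cells. Curves span eight concentrations topping at 100 uM; activity in either direction scored relative to 0.5% DMSO.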

[5] = read-out: Lipoprotein lipase (LPL), LPL (gene 4023); test: LTEA_HepaRG_LPL: Life Technologies and Expression Analysis (LTEA) Assay for Lipoprotein lipase (LPL) using HepaRG (AID 2283515)
In short: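 Read-out is LPL transcript level by qRT-PCR, normalized to three housekeeping genes and fitted bidirectionally against the DMSO control. Human HepaRG cells received chemicals for 48 h at up to 100 uM.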

[6] = read-out: MicroRNA 122 (MIR122), gene 406906; test: LTEA_HepaRG_MIR122: Life Technologies and Expression Analysis (LTEA) Assay for MicroRNA 122 (MIR122) using HepaRG (AID 2283516); also: the transcript read is the microRNA miR-122
In short: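 Differentiated human HepaRG cells were exposed 48 h in serum-free induction medium to eight half-log concentrations (top 100 uM, 0.5% DMSO). Transcript level was measured by TaqMan qRT-PCR, normalized to ACTB, GAPDH and POLR2A, and fitted bidirectionally versus DMSO.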

[7] = read-out: matrix metalloproteinase-10 (MMP10), MMP10 (gene 4319); test: LTEA_HepaRG_MMP10: Life Technologies and Expression Analysis (LTEA) Assay for matrix metalloproteinase-10 (MMP10) using HepaRG (AID 2283517)
In short: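 Gain or loss of MMP10 mRNA is fitted relative to the 0.5% DMSO vehicle. The human hepatic line HepaRG receives a 48-hour serum-free exposure, in duplicate, with a maximum concentration of 100 uM.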

MYC, MYC (gene 4609) = test: LTEA_HepaRG_MYC: Life Technologies and Expression Analysis (LTEA) Assay for MYC using HepaRG (AID 2283518)
In short: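 Differentiated HepaRG cells exposed 48 h in serum-free induction medium to 8 concentrations (top 100 uM, half-log steps; 0.5% DMSO), duplicate. MYC mRNA measured by Fluidigm qRT-PCR, normalized to ACTB, GAPDH, POLR2A; bidirectional fit versus DMSO.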

[8] = read-out: matrix metalloproteinase-3 (MMP3), MMP3 (gene 4314); test: LTEA_HepaRG_MMP3: Life Technologies and Expression Analysis (LTEA) Assay for matrix metalloproteinase-3 (MMP3) using HepaRG (AID 2283519)
In short: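 HepaRG, human; 48 h dosing, 8 conc. (max 100 uM, half-log), duplicate, 0.5% DMSO. Readout: MMP3 transcript by Fluidigm TaqMan qRT-PCR, ACTB/GAPDH/POLR2A-normalised. Gain or loss fitted vs DMSO.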

[9] = read-out: Paternally Expressed 10 (PEG10), PEG10 (gene 23089); test: LTEA_HepaRG_PEG10: Life Technologies and Expression Analysis (LTEA) Assay for Paternally Expressed 10 (PEG10) using HepaRG (AID 2283520)
In short: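 Differentiated HepaRG cells, plated 48 h then switched to serum-free induction medium, were exposed in duplicate for 48 h to eight half-log concentrations topping at 100 uM in 0.5% DMSO. PEG10 mRNA was quantified by TaqMan qRT-PCR, normalised to ACTB, GAPDH and POLR2A.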

Measured: AC50

Cc1cc(C)nc(Nc2ccccc2)n1
active: [2] 18.7 µM
not listed: [9]
inactive: all other assays above

OC(c1ccc(Cl)cc1)(c1ccc(Cl)cc1)C(Cl)(Cl)Cl
inactive: [3] | [5] | [9]
active: [1] 50 µM | [2] 50 µM | [4] 77.7 µM | [6] 64.9 µM | [7] 67.2 µM | MYC, MYC (gene 4609) 73.7 µM | [8] 50 µM

CCSC(=O)N1CCCCCC1
not listed: [9]
inactive: all other assays above

CO/N=C(/C1=NOCCO1)c1ccccc1Oc1ncnc(Oc2ccccc2Cl)c1F
inactive: [1]
active: [2] 13.3 µM | [4] 30.1 µM | [5] 23.2 µM | [6] 26.4 µM | [7] 50 µM | MYC, MYC (gene 4609) 29.9 µM | [8] 50 µM

CCC(C)n1c(=O)[nH]c(C)c(Br)c1=O (stereo unspecified)
active: [2] 11.8 µM | [4] 23.3 µM | [5] 14.4 µM | [6] 10.4 µM | MYC, MYC (gene 4609) 24.8 µM | [9] 21.1 µM
inactive: [1] | [3] | [7] | [8]

COC(=O)NC(=S)Nc1ccccc1NC(=S)NC(=O)OC
inactive: all assays above

COC(=O)NS(=O)(=O)c1ccc(N)cc1
not listed: [9]
inactive: all other assays above

CC1(C)C(C=C(Cl)Cl)C1C(=O)OC(C#N)c1cccc(Oc2ccccc2)c1 (stereo unspecified)
active: [9] 50 µM
inactive: all other assays above

CCOC(=O)C(C)OC(=O)c1cc(Oc2ccc(C(F)(F)F)cc2Cl)ccc1[N+](=O)[O-] (stereo unspecified)
active: [2] 13.3 µM | [9] 9.92 µM
not listed: [8]
inactive: all other assays above

CCNP(=S)(OC)O/C(C)=C/C(=O)OC(C)C (stereo unspecified)
active: [2] 50 µM | [5] 50 µM | [8] 50 µM
not listed: [9]
inactive: all other assays above

COCC(=O)N(c1c(C)cccc1C)C(C)C(=O)OC (stereo unspecified)
inactive: all assays above

CC(C)Nc1nc(Cl)nc(NC(C)C)n1
active: [9] 27.2 µM
inactive: all other assays above

COc1ccc(-c2ccccc2)cc1NNC(=O)OC(C)C
not listed: [3] | [9]
inactive: all other assays above

CCOc1cc(C(C)(C)C)ccc1C1COC(c2c(F)cccc2F)=N1 (stereo unspecified)
active: [2] 4.11 µM | [4] 33 µM | [5] 52.9 µM | MYC, MYC (gene 4609) 33 µM
inactive: [1] | [6] | [7] | [8]

CCOc1nc(C(Cl)(Cl)Cl)ns1
inactive: [2] | [7]
active: [1] 1.22 µM | [3] 1.89 µM | [4] 0.944 µM | [5] 1.06 µM | [6] 0.682 µM | MYC, MYC (gene 4609) 1.03 µM | [8] 2.93 µM

CCN(CC)c1nc(C)cc(OP(=S)(OC)OC)n1
not listed: [9]
inactive: all other assays above

CC(C)(C)C(=O)C(Oc1ccc(Cl)cc1)n1cncn1 (stereo unspecified)
not listed: [3] | [9]
inactive: all other assays above

Clc1nc(Cl)nc(Nc2ccccc2Cl)n1
inactive: all assays above

O=c1n(Cl)c(=O)n(Cl)c(=O)n1Cl
inactive: all assays above

CCOc1nc(F)cc2nc(S(=O)(=O)Nc3c(Cl)cccc3Cl)nn12
active: [2] 9.92 µM | [8] 50 µM
not listed: [9]
inactive: all other assays above

Cc1ccc(N=CN(C)C=Nc2ccc(C)cc2C)c(C)c1
not listed: [9]
inactive: all other assays above

COCc1cnc(C2=NC(C)(C(C)C)C(=O)N2)c(C(=O)O)c1 (stereo unspecified)
inactive: all assays above

Nc1c(Cl)c(F)nc(OCC(=O)O)c1Cl
inactive: all assays above

CC1(C)CCC(=Cc2ccc(Cl)cc2)C1(O)Cn1cncn1 (stereo unspecified)
not listed: [9]
inactive: all other assays above

O=C1C2CC=CCC2C(=O)N1SC(Cl)(Cl)Cl (stereo unspecified)
active: [4] 49.2 µM | [5] 73.5 µM | [7] 49.2 µM
inactive: all other assays above

N#CN=C1SCCN1Cc1ccc(Cl)nc1
inactive: all assays above

C=C(C)CN(CC)c1c([N+](=O)[O-])cc(C(F)(F)F)cc1[N+](=O)[O-]
not listed: [3] | [9]
inactive: all other assays above

COP(=S)(OC)Oc1ccc([N+](=O)[O-])c(C)c1
not listed: [9]
inactive: all other assays above

CCCCC(C#N)(Cn1cncn1)c1ccc(Cl)cc1 (stereo unspecified)
active: [8] 73.1 µM
not listed: [9]
inactive: all other assays above

CC(C)N1C(=O)c2ccccc2NS1(=O)=O
inactive: all assays above

CC(C)=CC1C(C(=O)OCc2coc(Cc3ccccc3)c2)C1(C)C (stereo unspecified)
not listed: [9]
inactive: all other assays above

COP(=S)(OC)SCn1nnc2ccccc2c1=O
inactive: all assays above

CC1(C)C(C(=O)OC(C#N)c2cccc(Oc3ccccc3)c2)C1(C)C (stereo unspecified)
inactive: all assays above

CNC(=O)Oc1cccc2ccccc12
not listed: [9]
inactive: all other assays above
